# Test results reported in PMC7826789 (International Journal of Molecular Sciences, 2021).
smiles,measurement,setting,value
Cl.O=C(Nc1ccc(Oc2ccc3[nH]c(NC(=O)c4ccccc4)nc3c2)cc1)Nc1cc(C(F)(F)F)ccc1F [GW709042A],Kinases covered,KDR,KDR
Cc1cc(O)cc(C)c1/C=C/c1cncc(C(N)=O)c1 [GW435821X],Kinases covered,IKBKE,IKBKE
Cn1ccc2ncnc(Oc3ccc(NC(=O)Nc4ccccc4)cc3)c21 [TPKI-69],Kinases covered,KDR,KDR
same,Kinases covered,KIT,KIT
C[C@@H]1CCNC(=O)c2cc3ccc(C(=O)Nc4nc5ccccc5n4CCCN(C)C)cc3n21 [BI00645435],Kinases covered,LRRK2,LRRK2
CCc1cc(Nc2nccc(-c3c(-c4ccc(OC)c(C(=O)Nc5c(F)cccc5F)c4)nc4ccccn34)n2)c(OC)cc1N1CCC(N2CCN(S(C)(=O)=O)CC2)CC1 [GSK1904529],Kinases covered,INSR,INSR
Cl.O=C1Nc2ccc(-c3cccnc3)cc2C1=Cc1cc(Br)c(O)c(Br)c1 [GW429374A],Kinases covered,IKBKE,IKBKE
CC(C)COC(=O)c1ccc2c(c1)/C(=C/Nc1ccc(S(N)(=O)=O)cc1)C(=O)N2 [GW416981X],Kinases covered,IKKE,IKKE
COC(=O)Nc1nc2ccc(Oc3ccc(NC(=O)Nc4cc(C(F)(F)F)ccc4F)cc3)cc2s1.Cl [GW693917A],Kinases covered,KDR,KDR
COc1cc2ncnc(Nc3cccc(Cl)c3F)c2cc1O[C@H]1CC[C@H]([C@@H]2NCCNC2=O)CC1 [BI00133844],Kinases covered,LCK,LCK
same,Kinases covered,LYN,LYN
CN1CCN(C(=O)c2ccc(NC(=O)Nc3ccc(N(C)c4ccnc(Nc5ccc(CS(C)(=O)=O)cc5)n4)cc3)cc2)CC1.Cl [GW830263A],Kinases covered,KDR,KDR
Cl.O=C(Nc1ccc(Oc2ccc3[nH]c(NC(=O)c4ccco4)nc3c2)cc1)Nc1cc(C(F)(F)F)ccc1F [GW683134A],Kinases covered,KDR,KDR
same,Kinases covered,KIT,KIT
NC(=O)c1cccnc1COc1cc(-c2ccc(N3CCOCC3)nc2)cc2ncccc12 [BI01125081],Kinases covered,JAK2,JAK2
COc1cc2ncnc(Nc3ccc(F)c(Cl)c3)c2cc1O[C@H]1CC[C@H](N)CC1 [BIBW3133BS],Kinases covered,IRAK1,IRAK1
same,Kinases covered,LOK,LOK
CCS(=O)(=O)c1ccc(OC)c(Nc2ncc(-c3cccc(OC)c3)o2)c1 [GW580509X],Kinases covered,KIT,KIT
COc1cc(Nc2nccc(N3CCC(NC(=O)C4COc5ccccc5O4)C3)n2)cc(OC)c1OC (stereo not drawn) [GSK1379761],Kinases covered,JAK2,JAK2
COc1cc(-c2cncc(-c3cnn(C4CCNCC4)c3)c2)cc(OC)c1OC [K05908],Kinases covered,LCK,LCK
CNC(=O)c1c(F)cccc1Nc1nc(Nc2cc3c(cc2OC)CCN3C(=O)CN(C)C)nc2[nH]ccc12 [GSK1838705],Kinases covered,IRR,IRR
COC[C@@H](C)N[C@H]1CC[C@H](Nc2cc(-c3cccc(NCC4(C#N)CCOCC4)n3)c(Cl)cn2)CC1 [NVP-2],Kinases covered,IRAK1,IRAK1
CCS(=O)(=O)c1ccc(OC)c(Nc2ncc(-c3cccc(F)c3)o2)c1 [GW621970X],Kinases covered,KIT,KIT
CNc1nc(Nc2ccc(C(=O)N3CCOCC3)cc2OC)ncc1Cl [HG-10-102-01],Kinases covered,LRRK2,LRRK2
O=C(Nc1ccccc1)Nc1cccc(Oc2ccc3nccn3n2)c1 [TPKI-39],Kinases covered,KIT,KIT
COc1cc(N2CCN(C(C)C)CC2)ccc1Nc1nc(Nc2ccc(F)cc2C(=O)NC[C@@H](O)CO)c2cc[nH]c2n1 [GSK1392956A],Kinases covered,INSR,INSR
C[C@@H]1CCN(C(=O)CO)C[C@@H]1N(C)c1ncnc2[nH]ccc12 [PFE-PKIS 34],Kinases covered,JAK2,JAK2
same,Kinases covered,JAK3,JAK3
C/C(Nc1ccc(S(N)(=O)=O)cc1)=C1/C(=O)Nc2ccccc21 [GW335962X],Kinases covered,KIT,KIT
CN(C)C/C=C/C(=O)Nc1ccc(C(=O)Nc2cccc(Nc3ncc(Cl)c(-c4c[nH]c5ccccc45)n3)c2)cc1 [THZ1],Kinases covered,INSR,INSR
COc1cc2nccc(Nc3ccc(OCc4ccc(NC(C)=O)cc4)cc3)c2cc1OC [GW440135],Kinases covered,KDR,KDR
same,Kinases covered,KIT,KIT
O=C(Nc1cccnc1)c1cc(-c2ccnc(F)c2)ccc1OCc1ccccc1 [GSK2578215],Kinases covered,LRRK2,LRRK2
CNc1nc(Nc2ccc(C(=O)N3CCOCC3)cc2OC)nc2[nH]cc(Cl)c12 [JH-II-127],Kinases covered,LRRK2,LRRK2
Nc1ncnc2occ(-c3ccc(NC(=O)Nc4cc(C(F)(F)F)ccc4F)cc3)c12 [GW770249X],Kinases covered,KDR,KDR
same,Kinases covered,KIT,KIT
Nc1n[nH]c2ncc(-c3ccccc3)cc12 [SB-517081],Kinases covered,KIT,KIT
CCCCN(Cc1ccccc1)C(=O)c1ccc(S(=O)(=O)Nc2ccccc2)cc1 [TH257],Kinases covered,LIMK2,LIMK2
Cc1cc(NC(=O)c2cccc(NC(=O)/C=C/CN(C)C)c2)ccc1Nc1nccc(-c2cccnc2)n1 [JNK-IN-7],Kinases covered,IRAK1,IRAK1
same,Kinases covered,JNK1,JNK1
same,Kinases covered,JNK2,JNK2
same,Kinases covered,JNK3,JNK3
O=C(O)/C=C/C(=O)O.OCCCNc1nccc(-c2c(-c3ccc(F)cc3)nn3cc(C(F)(F)F)ccc23)n1 [GW569293E],Kinases covered,LATS1,LATS1
COc1cc(C)c(N(C)C(=O)CN(C)C)cc1Nc1nc(Nc2cccc(F)c2C(N)=O)c2cc[nH]c2n1 [GSK2219385],Kinases covered,INSR,INSR
COc1cc(/C=N/Nc2ncnc3[nH]ncc23)ccc1O [GW578748X],Kinases covered,IKBKE,IKBKE
CN(C)C(=O)/C(C#N)=C/c1ccc(-c2nc3cnc4[nH]ccc4c3n2C2CCCCC2)o1 [FM-381],Kinases covered,JAK1,JAK1
same,Kinases covered,JAK3,JAK3
Nc1nccc(-c2c(-c3ccc(F)cc3)ncn2CCCN2CCOCC2)n1 [SB-216385],Kinases covered,MAP2K3,MAP2K3
